Calls of active or inactive are those of the source. The calls were made as follows: active = hit-call score of the fitted dose curve at least 0.9, where 1 is the maximum; inactive = score below 0.9.
How the values were obtained:
[1] = target: Paired box protein Pax-6 (Homo sapiens) (UniProt P26367); assay: ATG_Pax6_CIS: Attagene CIS-FACTORIAL HepG2 Assay for human Paired Box 6 (PAX6) (AID 2282956); settings: HepG2 CIS-FACTORIAL PAX6 reporter transcription, RNA readout; actives raise or lower the signal
Chain of Paired box protein Pax-6 (Homo sapiens) (P26367 whole entry, looked up): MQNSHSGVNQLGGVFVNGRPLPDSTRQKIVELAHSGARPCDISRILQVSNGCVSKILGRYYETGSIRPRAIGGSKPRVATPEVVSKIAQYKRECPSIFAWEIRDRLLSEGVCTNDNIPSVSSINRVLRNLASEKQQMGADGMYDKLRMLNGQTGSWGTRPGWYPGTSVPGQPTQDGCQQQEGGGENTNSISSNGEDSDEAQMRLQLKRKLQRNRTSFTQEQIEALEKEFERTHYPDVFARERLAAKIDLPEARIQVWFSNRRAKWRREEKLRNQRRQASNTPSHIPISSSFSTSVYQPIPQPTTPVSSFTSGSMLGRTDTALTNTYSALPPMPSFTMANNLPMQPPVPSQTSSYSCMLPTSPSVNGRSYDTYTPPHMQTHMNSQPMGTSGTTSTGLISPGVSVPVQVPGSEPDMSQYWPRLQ
Outline: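 Values derive from bidirectional curve fitting of reporter mRNA signal relative to DMSO. HepG2 cells bearing transfected cis-regulated MRTUs were exposed for 24 h; transcripts were read by RT-PCR and capillary electrophoresis.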

[2] = ATG_PXRE_CIS: Attagene CIS-FACTORIAL HepG2 Assay for human Pregnane X Receptor Element (PXRE) (AID 2282957); settings: HepG2 Attagene CIS-FACTORIAL PXRE reporter, mRNA; actives raise or lower the signal
Outline: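 Fluorescent capillary electrophoresis of amplified reporter cDNA gave the signal, collected 24 h after dosing HepG2 cells that held transfected cis-element reporter constructs.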

[3] = ATG_PPRE_CIS: Attagene CIS-FACTORIAL HepG2 Assay for human Peroxisome Proliferator-activated Response Element (PPRE) (AID 2282958); settings: HepG2 PPRE cis-element reporter, Attagene transcription factor profiling; actives raise or lower the signal
Outline: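 Endogenous PPRE-driven transcription is measured in HepG2 cells carrying transfected multi-reporter constructs. Reporter transcripts are quantified by RT-PCR, HpaI digestion and capillary electrophoresis 24 h after dosing. DMSO baseline, bidirectional fit.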

[4] = ATG_RORE_CIS: Attagene CIS-FACTORIAL HepG2 Assay for human RAR-related Orphan Receptor Element (RORE) (AID 2282959); settings: HepG2 Attagene cis-factorial RORE reporter, mRNA; actives raise or lower the signal
Outline: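 RORE reporter transcripts reflecting endogenous factor activity were read after 24 h compound exposure of transfected HepG2 cells, using reverse transcription, PCR, fluorescent labelling and capillary electrophoresis sizing. Gain or loss fitted against DMSO.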

[5] = ATG_Sox_CIS: Attagene CIS-FACTORIAL HepG2 Assay for human SRY-box transcription factor (SOX) (AID 2282960); settings: HepG2 Attagene cis-factorial SOX reporter, mRNA; actives raise or lower the signal
Outline: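 Reporter transcripts, measured by RT-PCR and capillary electrophoresis of labelled fragments, report endogenous SOX transcription factor activity. Transiently transfected human HepG2 cells receive chemical for 24 h; changes in either direction are fitted relative to DMSO.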

[6] = target: Transcription factor Sp1 (Homo sapiens) (UniProt P08047); assay: ATG_Sp1_CIS: Attagene CIS-FACTORIAL HepG2 Assay for human Specificity Protein 1 (Sp1) (AID 2282961); settings: HepG2 Sp1 cis-reporter transcription, actives raise or lower the signal
Chain of Transcription factor Sp1 (Homo sapiens) (P08047 whole entry, looked up): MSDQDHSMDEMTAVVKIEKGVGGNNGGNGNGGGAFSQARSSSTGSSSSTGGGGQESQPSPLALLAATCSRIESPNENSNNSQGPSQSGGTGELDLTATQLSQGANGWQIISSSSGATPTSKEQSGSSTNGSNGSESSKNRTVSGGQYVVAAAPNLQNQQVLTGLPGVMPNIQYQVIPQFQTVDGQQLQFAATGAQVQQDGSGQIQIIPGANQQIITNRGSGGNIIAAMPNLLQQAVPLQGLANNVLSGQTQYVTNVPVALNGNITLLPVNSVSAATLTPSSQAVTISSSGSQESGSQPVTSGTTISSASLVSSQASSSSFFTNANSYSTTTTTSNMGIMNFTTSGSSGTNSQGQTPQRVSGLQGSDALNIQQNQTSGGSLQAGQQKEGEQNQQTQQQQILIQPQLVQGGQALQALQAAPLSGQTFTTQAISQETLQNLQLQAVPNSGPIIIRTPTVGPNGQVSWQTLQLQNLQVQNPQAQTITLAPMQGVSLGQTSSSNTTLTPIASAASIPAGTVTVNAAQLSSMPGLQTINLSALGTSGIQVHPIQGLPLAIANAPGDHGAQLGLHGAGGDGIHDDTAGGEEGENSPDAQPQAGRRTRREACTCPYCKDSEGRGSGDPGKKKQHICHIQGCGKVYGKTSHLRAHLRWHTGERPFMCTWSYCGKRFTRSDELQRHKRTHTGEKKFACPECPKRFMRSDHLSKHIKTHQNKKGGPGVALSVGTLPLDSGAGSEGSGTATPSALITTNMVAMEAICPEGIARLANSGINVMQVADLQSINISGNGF
Outline: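 Read-out is reporter transcript level, measured by RT-PCR and fluorescent capillary electrophoresis after 24 h chemical treatment. System: transiently transfected HepG2 cells reporting endogenous transcription factor activity; gain or loss fitted against DMSO baseline.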

[7] = ATG_SREBP_CIS: Attagene CIS-FACTORIAL HepG2 Assay for human Sterol Regulatory Element Binding (SREBP) (AID 2282962); settings: HepG2 Attagene cis-factorial SREBP reporter, mRNA; actives raise or lower the signal
Outline: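 Values derive from bidirectional curve fitting with DMSO as baseline. The underlying measurement is reporter mRNA from cis-element-regulated units in transiently transfected HepG2, quantified by RT-PCR and capillary electrophoresis after 24 h exposure.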

[8] = target: Signal transducer and activator of transcription 3 (Homo sapiens) (UniProt P40763); assay: ATG_STAT3_CIS: Attagene CIS-FACTORIAL HepG2 Assay for human Signal Transducer and Activator of Transcription 3 (STAT3) (AID 2282963); settings: HepG2, Attagene cis-factorial STAT3 reporter transcription; actives raise or lower the signal
Chain of Signal transducer and activator of transcription 3 (Homo sapiens) (P40763 whole entry, looked up): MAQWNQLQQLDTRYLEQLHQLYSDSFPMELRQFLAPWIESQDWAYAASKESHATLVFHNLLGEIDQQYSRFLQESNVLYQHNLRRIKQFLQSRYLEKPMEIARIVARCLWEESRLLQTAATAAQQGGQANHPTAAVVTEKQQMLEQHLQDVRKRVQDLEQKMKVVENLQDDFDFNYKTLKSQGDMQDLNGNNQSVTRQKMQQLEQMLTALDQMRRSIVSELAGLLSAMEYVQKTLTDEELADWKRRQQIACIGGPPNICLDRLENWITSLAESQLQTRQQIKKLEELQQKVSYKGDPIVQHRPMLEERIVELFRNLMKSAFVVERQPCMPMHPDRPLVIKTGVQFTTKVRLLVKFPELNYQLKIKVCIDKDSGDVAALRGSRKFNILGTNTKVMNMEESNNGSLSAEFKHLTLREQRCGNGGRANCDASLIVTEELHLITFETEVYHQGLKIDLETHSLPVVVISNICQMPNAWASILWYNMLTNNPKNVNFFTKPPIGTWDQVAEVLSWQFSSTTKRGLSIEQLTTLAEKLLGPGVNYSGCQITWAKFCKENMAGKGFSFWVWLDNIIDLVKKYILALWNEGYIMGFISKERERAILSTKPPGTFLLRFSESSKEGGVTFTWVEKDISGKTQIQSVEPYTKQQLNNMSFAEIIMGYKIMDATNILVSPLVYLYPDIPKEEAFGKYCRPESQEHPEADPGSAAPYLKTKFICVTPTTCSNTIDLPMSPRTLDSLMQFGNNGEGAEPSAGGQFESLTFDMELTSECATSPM
Outline: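 Cis-factorial format: endogenous transcription factors in HepG2 drive transfected reporter units. After 24 h treatment, reporter RNA was reverse-transcribed, amplified, FAM-labelled and HpaI-digested before CE analysis; activity scored in both directions against DMSO.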

[9] = ATG_TA_CIS: Attagene CIS-FACTORIAL HepG2 Assay for human TA Basal Promoter (AID 2282964); settings: HepG2 Attagene CIS-factorial TA basal promoter reporter; actives raise or lower the signal
Outline: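 Background internal-marker endpoint from a 52-component HepG2 cis-reporter panel. Cells treated 24 h; reporter transcripts quantified via RT-PCR and CE fluorescence against DMSO baseline.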

[10] = ATG_TCF_b_cat_CIS: Attagene CIS-FACTORIAL HepG2 Assay for human T-Cell-Factor with beta-catenin (TCF/b-cat) (AID 2282965); settings: HepG2 TCF/beta-catenin cis-reporter transcription, actives raise or lower the signal
Outline: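 Endogenous transcription factor activity is captured through cis-promoter reporter constructs transiently introduced into human HepG2 liver cells. Induced reporter mRNA is measured after 24 h and fitted bidirectionally relative to DMSO.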

Measured: AC50

CCC(C)C=O (stereo not drawn)
inactive: all assays above

CCCCC/C=C\CCC=O
active: [2] 27.8 µM
inactive: all other assays above

O=C1CCCCCCCCCCCCCCCO1
active: [7] 100 µM
inactive: all other assays above

CCOC(F)(F)C(F)(F)C(F)(F)C(F)(F)F
not listed: [9]
inactive: all other assays above

C1=CCCC1
not listed: [9]
inactive: all other assays above

COc1cc(NC(=O)CC(C)=O)c(OC)cc1Cl
active: [2] 31.5 µM
inactive: all other assays above

FC(F)=C(F)OC(F)(F)C(F)(F)C(F)(F)F
not listed: [9]
inactive: all other assays above

O=S1(=O)OC(c2ccc(O)cc2)(c2ccc(O)cc2)c2ccccc21
active: [2] 13.9 µM
not listed: [9]
inactive: all other assays above

CCCCCc1ccc(Cl)cc1
active: [3] 25.9 µM | [6] 177 µM
not listed: [9]
inactive: all other assays above

CC(=O)Nc1ccc2c(c1)Cc1cc(NC(C)=O)ccc1-2
inactive: all assays above

CN(C)c1ccc(N=Nc2ccccc2C(=O)O)cc1
inactive: [4] | [7] | [8] | [9]
active: [1] 35.1 µM | [2] 26.3 µM | [3] 17.8 µM | [5] 24.9 µM | [6] 40.8 µM | [10] 31.4 µM

CC(C)c1ccc(C#N)cc1
not listed: [9]
inactive: all other assays above

CNC(=S)NN
inactive: all assays above

CC(CC=O)CCCC(C)(C)O (stereo not drawn)
active: [2] 41.2 µM
not listed: [9]
inactive: all other assays above

CCOC(=O)c1ccccc1C(=C1C=C(Br)C(=O)C(Br)=C1)c1cc(Br)c(O)c(Br)c1
active: [1] 39.3 µM | [3] 19.8 µM | [6] 20.7 µM | [10] 24.8 µM
inactive: all other assays above

C1=Cc2ccccc2C1
active: [2] 9.16 µM
not listed: [7]
inactive: all other assays above

C=C(C)C(=O)OCCOc1ccccc1
active: [2] 68.5 µM
not listed: [7]
inactive: all other assays above

CCOC(=O)CC(C(C)=O)C(C)=O
not listed: [9]
inactive: all other assays above

C=CC(C)(CCC=C(C)C)OC(=O)C(C)C (stereo not drawn)
active: [2] 8.57 µM
not listed: [7]
inactive: all other assays above

COC(=O)c1sccc1S(N)(=O)=O
active: [2] 79.3 µM
not listed: [9]
inactive: all other assays above
